Bioassay records deposited in PubChem BioAssay by The Scripps Research Institute Molecular Screening Center.
PAFAH1B2_inh: PAFAH1B2 enzyme inhibitors, primary screen, biochemical, fluorescence polarization, human. AID 492953, 2010. 1.2% of 340,000 active. recombinant PAFAH1B2, FP-rhodamine activity probe. inhibition, % at 3.39 µM;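 active = inhibition above the mean of all tested compounds plus 3 SD, cut at about 24% in these data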;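 note: 0% = enzyme with DMSO and 100% = wells lacking PAFAH1B2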
Target sequence (P68402 whole entry, looked up): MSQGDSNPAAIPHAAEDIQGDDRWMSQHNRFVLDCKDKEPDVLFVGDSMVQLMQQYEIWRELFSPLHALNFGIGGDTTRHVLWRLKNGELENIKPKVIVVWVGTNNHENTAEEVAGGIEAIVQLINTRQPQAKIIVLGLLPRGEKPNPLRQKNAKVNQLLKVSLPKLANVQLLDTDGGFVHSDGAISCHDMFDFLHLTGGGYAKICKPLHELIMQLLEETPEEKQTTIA
PP5_inh: PP5 phosphatase inhibitors, primary screen, biochemical, fluorescence. purified PP5c, OMFP substrate fluorescence. inhibition, % at 6.7 µM. Serine/threonine-protein phosphatase 5 (Homo sapiens), P53041. AID 1987, 2009. 0.18% of 320,000 active;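 active = inhibition above the campaign's mean inhibition across all tested compounds plus 3 SD, cut at about 9.5% in these data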;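 note: 0% = DMSO only and 100% = 100 µM cantharidin control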
PAFAH2_FP_inh: PAFAH2 enzyme inhibitors, primary screen, biochemical, fluorescence polarization, human. inhibition, % at 3.39 µM. 0.99% of 340,000 active. AID 492956, 2010. recombinant PAFAH2, FP-rhodamine activity probe;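 active = inhibition above the mean over all tested compounds plus 3 SD, cut at about 30% in these data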;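 note: inhibitors block probe labeling of enzyme so polarization drops; 0% = enzyme with DMSO and 100% = wells lacking PAFAH2 protein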
CTSL1_counter: Fasciola hepatica cathepsin L1 inhibitors, primary screen, counter-screen for PFM18AAP inhibitor project, biochemical, QFRET, fluorogenic peptide substrate; 0.49% of 300,000 active; inhibition, % at 5.96 µM; recombinant F. hepatica cathepsin L1, Z-Leu-Arg-MCA fluorescence;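 active = inhibition above the mean of all tested compounds plus 3 SD, set per screening campaign, cut at about 17% in these data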;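 note: 0% = plate median of test compound wells and 100% = 1 µM Z-Phe-Ala-diazomethylketone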
PAFAH1B3_FP_inh: PAFAH1B3 enzyme inhibitors, primary screen, biochemical, fluorescence polarization, human; AID 492972, 2010; recombinant PAFAH1B3, FP-rhodamine probe; inhibition, % at 3.39 µM; Platelet-activating factor acetylhydrolase IB subunit alpha1 (Homo sapiens), Q15102; 0.28% of 340,000 active;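 active = inhibition above the screen-wide average of all tested compounds plus 3 SD, cut at about 25% in these data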;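 note: 0% = enzyme with DMSO only and 100% = wells lacking PAFAH1B3 protein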
pPAFAH_inh: pPAFAH enzyme inhibitors, primary screen, biochemical, fluorescence polarization, human; recombinant pPAFAH, FP-rhodamine probe fluorescence polarization; inhibition, % at 3.39 µM; 1.5% of 330,000 active;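 active = inhibition above the mean inhibition across the screen plus 3 SD, cut at about 25% in these data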;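 note: inhibitors block binding of the rhodamine activity-based probe so polarization drops; 0% = enzyme with DMSO and 100% = wells lacking pPAFAH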
PAFAH1B3_confirm: PAFAH1B3 enzyme inhibitors, confirmation, biochemical, fluorescence polarization, human; AID 493032, 2011; inhibition, % at 3.39 µM; shares compounds with PAFAH1B3_FP_inh; recombinant PAFAH1B3, FP-Rh activity-based probe; 30% of 390 active;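 active = average inhibition over triplicate runs above the hit cutoff set in the earlier primary screen, cut at about 25% in these data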;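 note: 0% = enzyme with DMSO and 100% = wells lacking PAFAH1B3 protein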
* hit, by the source's call; / = no result given. Rows were chosen to be rich in hits. Some 3% of all compounds tested hit in one or more screens of this group.

SMILES PAFAH1B2_inh PP5_inh PAFAH2_FP_inh CTSL1_counter PAFAH1B3_FP_inh pPAFAH_inh PAFAH1B3_confirm
COc1ccc(OC)c(C=NNC(=O)c2ccccc2NS(=O)(=O)c2cccs2)c1 13.3 / -37.6 / 9.5 15.6 /
O=Nc1c(O)[nH]c2ccc(Cl)cc12 15.7 2.1 5.3 1.1 25.5* 5.6 33.8*
CCc1ccccc1NC(=O)c1ccc(NS(C)(=O)=O)cc1 / 1.6 / 1.6 / 5.4 /
CC(C)n1nc(C(=O)Nc2cccc(S(=O)(=O)N3CCCCC3)c2)c2ccccc2c1=O 0.8 2.5 -2.9 / -6.9 -0.5 /
O=C1C(N2CCOCC2)=C(n2nnc3ccccc32)C(=O)c2ccccc21 22.4 5.7 8.7 80.6* 51.0* 7.0 33.7*
